# Data: PubChem BioAssay AID686979 (National Center for Advancing Translational Sciences (NCATS), 2013)
# Among all 420,000 compounds or so, about 50,000 (12%) were called active. Not shown: some 26% with an inconclusive outcome. The sample holds actives, similar compounds and a random draw of the others, so the mix is not that of the screen. Values without a mark were called inactive. Calls come from the whole dose curve; as a rule, active = well fitted inhibition curve with a large enough effect; inconclusive = small, poorly fitted or top-dose-only effect; inactive = flat fitted curve, though single readings scatter.
# Experiment: qHTS for Inhibitors of human tyrosyl-DNA phosphodiesterase 1 (TDP1): qHTS in cells in presence of CPT; note: nearly all actives have a fitted effect of over 55% in size
# Settings: chicken DT40 Tdp1-/-;hTDP1 cells + 20 nM CPT, ATP luminescence, 48 h; series mostly up to 46.2 µM; activity change, negative = growth inhibition: at the top concentration
# How it was run: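 Chicken DT40 Tdp1-/- cells complemented with human TDP1, 400 cells/well, exposed to compounds plus 20 nM camptothecin for at least 48 h at 37 C; viability read as ATP content by CellTiter-Glo luminescence.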
# % is set by controls: 0 for no effect and ±100 for the full control effect; potency is the fitted concentration of half-maximal effect.
SMILES,Potency,"activity change, negative = growth inhibition"
COc1ccc2c(CC(=O)N3CCc4cc(OC)c(OC)cc4C3)coc2c1,,-2.85%
COc1ccc(CCNC(=O)COC(=O)c2ccc[nH]c2=O)cc1,,3.7%
COc1ccc2nc(N3C(=O)C(O)=C(C(=O)c4ccco4)C3c3ccco3)sc2c1 (centres undefined),,2.99%
Cc1ccc(NC(=O)C(c2ccccc2)N2CCN(C(=O)c3ccco3)CC2)cc1 (centres undefined),,-20.2%
CC(=O)OCC(=O)C1(O)CCC2C3CC(C)C4=CC(=O)CCC4(C)C3C(O)CC21C (centres undefined),,-6.1%
CC(=O)Nc1ccc(NC(=O)CCCNC(=O)c2ccc(Cl)cc2)cc1,,-1.54%
NC(=O)NCCCC(=O)O,,0.521%
Cc1cnc(NC(=O)CSc2nnc(C)s2)s1,,-12.2%
CN(Cc1ccccc1)C(=O)c1cn(C)c2ccc(S(=O)(=O)N3CCCCC3)cc2c1=O,,-0.632%
CC(C)NC(=O)/C(C#N)=C\c1ccc(N(C)C)c(Br)c1,,8.04%
Cc1nc(C(F)(F)F)ccc1C(=O)N1CCC1(C)C(=O)NS(=O)(=O)c1ccccc1Cl (centres undefined),,-5.55%
CCOC(=O)CSc1nnc(NC(=O)C2CC(=O)N(c3ccc(F)cc3)C2)s1 (centres undefined),,-2.28%
CC1CCCCC1NC(=O)Cn1c(=O)cnc2ccccc21 (centres undefined),,0.78%
O=c1c2cc(-c3ccccc3)sc2nc2n1N=C(c1cccs1)CS2,16.4 µM (active),
COc1cccc(-c2sc3ccc(OC)cc3c2-c2ccc(OCCN3CCCCC3)cc2)c1,18.4 µM (active),
CCCCn1c(N)c(N(CCOC)C(=O)CSCC(=O)Nc2cccc(C)c2)c(=O)[nH]c1=O,,-2.79%
O=C(COC(=O)C1CC2CCCC(C1)C2=O)NC(=O)c1ccccc1 (centres undefined),,-16.9%
O=C(N/N=C/c1ccc(OCc2ccccc2)cc1)c1ccc(O)cc1,,-0.604%
COc1ccc(S(=O)(=O)N2CCCC(C(=O)Nc3ccc(NC(=O)c4ccccn4)cc3)C2)cc1 (centres undefined),7.31 µM (active),
OC(COCc1ccco1)CN1CCN(c2ccccc2)CC1 (centres undefined),,-6.96%
O=Cc1c(Cl)cccc1Cl,,11.4%
COc1ccc(-n2nnnc2CNC(=O)c2ccc3ccccc3c2)cc1,,-13.1%
O=C(Nc1ncc2c(n1)-c1ccccc1OC2)c1ccc(Cl)cc1,,-18.9%
COC(=O)C[C@@H]1C=C[C@@H](NS(=O)(=O)c2cccc(OC)c2)[C@@H](CO)O1,,3.28%
Cc1c(Cl)cccc1NC(=O)C1CCCN(C(=O)c2cnn(-c3ccccc3)c2-n2cccc2)C1 (centres undefined),23.1 µM (active),
COc1ccc(/C(C)=N/NC(=O)c2ccc3nc[nH]c3c2)cc1,,-3.72%
COc1cccc(NC(=O)N2C3CCCC2CC(NC(C)=O)C3)c1 (centres undefined),,-14%

SMILES,Potency,"activity change, negative = growth inhibition"
CN(CC(=O)Nc1cccc(F)c1)C(=O)C1CSC2(C)CCC(=O)N12 (centres undefined),,5.41%
Cc1cc(C(=O)CSc2nc(N)cc(=O)[nH]2)c(C)n1CCc1ccc(Cl)cc1,16.4 µM (active),
COc1ccc(/C=C(\C#N)C(=O)ONC2=NCCCCC2)cc1,16.4 µM (active),
CCOC(=O)C1(CCOc2ccccc2)CCN(C(=O)c2cncs2)CC1,,-28.5%
CCOC(=O)CSC1=C(C#N)C(c2sccc2C)CC(=O)N1 (centres undefined),3.55 µM (active),
O=P(O)(O)OC[C@H](O)CO,,-6.58%
CC(NCC(=O)Nc1ccccc1C(=O)NC1CC1)c1ccccc1Cl (centres undefined),,1.01%
COc1ccccc1N1CC(C(=O)NCCN2C(=O)S/C(=C\c3cccnc3)C2=O)CC1=O (centres undefined),,4.39%
Fc1ccc(Nc2nnns2)cc1,,-18.8%
CN(C(=O)COC(=O)c1cc(=O)[nH]c2ccccc12)C1CCCCC1,,-1.93%
O=C(CN1CCC(NC(=O)Nc2ccccc2)CC1)Nc1cccc([N+](=O)[O-])c1,,6.65%
c1ccc2c(CNn3cnnc3)cccc2c1,,-4.07%
CCCCCOc1ccc(/C=C/C(=O)NCCc2nc3ccccc3[nH]2)cc1OC,16.4 µM (active),
CC1CCN(C(=O)Cn2c(=O)n(-c3ccc(Cl)cc3)c(=O)c3c4c(sc32)CCC4)CC1,,0.402%
O=C(N/N=C/c1ccsc1)c1cc(O)cc(O)c1,,17.2%
COc1cccc(NC(=O)CSc2nnc(C3CCCCC3)n2N)c1,,-9.54%
COc1ccc(NC(=O)CCN2CCCC2)c(OC)c1,,-15.2%
Cc1ccc(OCCn2c(CNc3ccccc3C)nc3ccccc32)cc1,23.1 µM (active),
O=C1c2oc3ccccc3c(=O)c2C(c2cccc(O)c2)N1c1ccccn1 (centres undefined),20.6 µM (active),
CC1(C(=O)NS(=O)(=O)c2cccc(F)c2)CCN1C(=O)c1cccc2ccccc12 (centres undefined),,0.466%
Cc1ccc(CNC(=O)Cn2cnc3c(NCc4ccccc4)ncnc32)o1,18.4 µM (active),
COc1ccc(S(=O)(=O)N2CCC(C(=O)OCC(=O)c3ccccc3)CC2)cc1[N+](=O)[O-],,1.81%
CCOc1ccc(NC(=O)CC2C(=O)N(c3ccccc3)C(=O)N2CCOC)cc1 (centres undefined),,7.81%
C/C(=N\NC(N)=S)c1cccnc1,,-1.16%
CN(C)C(=O)c1ccc(NC(=O)c2ccccc2-c2ccccc2)cc1,,21.7%
O=C(NCc1ccccc1Cl)C1CCC(CNc2c(N3CCCCC3)c(=O)c2=O)CC1 (centres undefined),,-0.925%
CN(NC(=O)c1ccccc1F)c1nc(C(F)(F)F)nc2ccccc12,0.206 µM (active),
